# High-throughput results deposited in PubChem by several laboratories.
# CF NFkB block: inhibitors of PAF-induced NF-kB signaling, primary screen, cell-based, GFP fluorescence, uHTS; AID 588850, 2011; KKLEB NF-kB-GFP reporter, GFP fluorescence overnight; inhibition, % at 5 µM; 360,000 compounds, 0.86% hits;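 active means at least 50% inhibition at 5 µM, scaled per plate between neutral and stimulator controls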;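 further: PAF is a Pseudomonas aeruginosa culture filtrate used as stimulus; plate controls were PAF-stimulated DMSO wells for no effect and unstimulated DMSO wells for full effect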
# KKLEB tox: cytotoxicity in KKLEB CF airway cells, primary screen, cytotoxicity control for CF NF-kB inhibitor project, cell-based, uHTS, fluorescence assay plates; KKLEB CF airway cells viability, ATPlite luminescence, overnight; hits give low values; cells stimulated with P. aeruginosa culture filtrate; activity change (cytotoxicity), % at 5 µM; 360,000 compounds, 0.36% hits; AID 602141, 2011;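 active means corrected activity change at or below -50% at 5 µM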
# Peg3 promoter: Peg3 promoter-driven luciferase inhibitors, primary screen, cell-based, HeLa, luciferase luminescence; AID 588405, 2011; HeLa PEG-Prom luciferase reporter, overnight; inhibition, % at 20 µM; 360,000 compounds, 1.7% hits;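 active means inhibition of at least 50% at 20 µM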
# LMP1 NFkB inh: EBV LMP1-driven NF-kappaB luciferase reporter inhibitors, primary screen, cell-based, luminescence, single point | inhibition, % at 12.5 µM | LMP1-induced NF-kappaB luciferase reporter cells | 350,000 compounds, 0.69% hits; in the data active means inhibition above about 41%; inconclusive means no clear call, values can overlap the other calls;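 further: 0% = neutral control wells and 100% = reference inhibitor control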
# HIF-2a block: HIF-2a reporter inhibitors, primary screen, luminescence, 786-0 RCC cells | 786-0 RCC cells HIF-2a reporter, luciferase luminescence, overnight | AID 624352, 2012 | inhibition, % at 18.8 µM | 360,000 compounds, 0.72% hits;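 active means inhibition of the luminescence signal of 40% or more relative to plate controls, in a single-dose primary screen at 18.75 µM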
# Shn3 3UTR inh: reduction of Shn3 3'UTR firefly luciferase signal, primary screen, Schnurri-3 inhibitor project, cell-based, Clone20 osteoblasts, set 2. Clone20 osteoblast Shn3 3'UTR firefly luciferase, 24 h. inhibition, % at 12.5 µM. 360,000 compounds, 0.52% hits. AID 588674, 2011;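 active means mean inhibition of at least 75% with every replicate also reaching 75%; inconclusive means mean inhibition at least 75% but some replicate below; inactive means mean inhibition below 75%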;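 further: 0% = median of neutral control wells and 100% = pilot-screen positive control compound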
# An asterisk follows results filed as active; ? = inconclusive; . = no result given. A selection: hits, their analogues and other compounds. The true share with any hit is near 2.9%.
SMILES,CF NFkB block,KKLEB tox,Peg3 promoter,LMP1 NFkB inh,HIF-2a block,Shn3 3UTR inh
CCN1/C(=C/c2cc[n+](C)cc2)C=Cc2cc(C)ccc21,-46,1,61*,30,6,80
O=C(C[C@H]1C/C=C\CC[C@@H](Cc2ccc(F)cc2)C(=O)O[C@H](c2ccccc2)CNC1=O)N[C@H](CO)Cc1ccccc1,11,-41,81*,-1,4,-10
CCSc1nc(N)nc2c1ncn2C1OC(CO)C(O)C1O (centres undefined),-10,6,-16,-4,2,0
CCc1c(C)nc2c(-c3ccccc3)c(-c3ccccc3)[nH]n2c1=O,-37,8,53*,13,8,2
NC(=O)c1ccc(NC(=O)c2ccc(COc3ccc(F)cc3)o2)cc1,6,-2,-1,4,5,4
Cc1cnc(C(=O)OC(C)C(=O)Nc2ccc(Oc3ccccc3)cc2)cn1 (centres undefined),-5,14,-35,71*,-58,-26
C=CCn1c(SCC(=O)NC2CC2)nc2ccccc2c1=O,-5,4,-3,1,-2,5
O=C1/C(=C\c2ccccc2)CN(C(=O)CCN2CCCCC2)C/C1=C/c1ccccc1,91*,-54*,97*,-32,90*,94*
CCOc1ccc(CCN2C(=S)N([C@@H](CC(C)C)CN3CCC[C@@H]3CN3C(=S)NC[C@@H]3CC(C)C)C[C@@H]2Cc2ccc(O)cc2)cc1,36,-8,19,.,-15,6
COc1cccc(N2CCN(C(=O)CCCCCNc3nc(=S)[nH]c4ccccc34)CC2)c1,4,-21,63*,13,0,70
O=C(COc1ccccc1C(=O)NCc1ccncc1)Nc1ccc(Br)cc1,4,-7,-14,-13,-21,9
Cc1cc(C)nc(Nc2nc(C(N)Cc3ccc(C(F)(F)F)cc3)cs2)n1 (centres undefined),-5,-2,102*,.,13,28
Cc1nc(N2CCN(C)CC2)c2sc(=S)n(-c3ccccc3)c2n1,-11,4,-37,3,-108,-11
CCC(C)CN1C(=O)CN(S(C)(=O)=O)CC1(C)C(=O)NC(C)C (centres undefined),.,.,.,.,0,.
CC(=O)c1cccc(OC(=O)C2=CC=CN3CCS(=O)(=O)N=C23)c1,-15,-7,12,1,0,-17
O=C(c1ccco1)N1CCN(C(c2ccccc2Cl)c2nnnn2Cc2ccco2)CC1 (centres undefined),1,7,39,-4,-1,-59
Cn1cc([N+](=O)[O-])c(C(=O)Nc2ccn(Cc3c(F)c(F)cc(F)c3F)n2)n1,12,4,56*,-4,-74,0
CCOc1ccc(/C=C/C(O)=C2/C(=O)N(C)C3(C)CC2c2ccccc2O3)cc1OC (centres undefined),47,-14,40,6,62*,-31
Cc1cc(C(=O)Nc2ccccc2)c(C)o1,-2,-9,-81,-1,-96,-2
CC(=O)c1c(Cl)nc2cccc3c2c1-c1ccccc1C3=O,1,4,17,9,31,21
CCC(=O)NC(c1ccc(Cl)cc1Cl)c1ccc2cccnc2c1O (centres undefined),-44,-8,50,49*,-21,?
COc1ccc(C(=O)NC(=C(Cl)Cl)S(=O)(=O)c2ccc(C)cc2)cc1,-16,-5,14,-27,-10,-5
O=S(=O)(c1ccc(F)cc1)N1CCN(S(=O)(=O)c2ccc3c(c2)OCCO3)CC1,9,-4,8,0,6,12
CC(=NNc1nc2ccccc2o1)c1cc2ccccc2cn1,-10,-7,89*,57*,-57,80
O=S(=O)(CC(CN1CCOCC1)N1CCOCC1)c1ccccc1 (centres undefined),0,12,-1,1,6,1
SMILES,CF NFkB block,KKLEB tox,Peg3 promoter,LMP1 NFkB inh,HIF-2a block,Shn3 3UTR inh
CN1C(=O)/C(=C/c2cc(N=Nc3ccccc3)ccc2O)SC1=S,74*,-52*,16,7,-56,18
COc1ccc(C=CC(=O)c2ccc3cc(OC)c(OC)cc3c2)cc1OC,36,-13,92*,32,3,55
Cn1cc(SCC(=O)NCC2CCCO2)c2ccccc21 (centres undefined),-2,0,6,85*,21,-4
C=CC(=O)N1C/C(=C/c2ccc(F)cc2)C(=O)/C(=C\c2ccc(F)cc2)C1,91*,-69*,107*,89*,82*,91*
CCCCCCc1cc2cc(/C(N)=N/NC(=O)c3ccncc3)c(=O)oc2cc1O,22,-2,20,18,9,17
Cn1c(SCC(=O)N2CCCC2=O)nnc1-c1ccccc1F,-6,0,15,1,19,-15
O=C(NCc1cccc(C(F)(F)F)c1)c1ccc2sc(C3=C[C@@H](O)[C@@H](O)[C@@H](CO)O3)nc2c1,-10,6,-16,.,-14,0
CCc1nc2ccc(C(=O)Nc3cc(-c4ccccc4)ccc3OC)cn2c1N(CC)CCN(C)C,31,-12,84*,.,-24,4
O=S(=O)(Nc1ccccn1)c1cccs1,15,-36,-3,0,19,3
CCCC(C)NC(C)C(=O)NC1CCCC1 (centres undefined),-4,-3,-6,66*,10,21
Cc1ccc2nc(-c3ccc(O)c(O)c3)cn2c1,-15,5,-112,3,-112,90*
COCCN1CSC(=S)N(Cc2ccco2)C1,8,1,-2,45*,-1,0
CCOc1ccc2c(c1)c(C(C)=O)c(C)n2-c1ccccc1,24,-1,9,-1,26,-10
CC(Nc1ncnc2sccc12)c1ccccc1 (centres undefined),-4,2,14,24,15,87*
Cc1ccnc(NC(c2ccccc2)c2ccc3cccnc3c2O)c1 (centres undefined),-5,-26,21,14,16,39
CCc1ccc(/C=N/NC(=O)c2ccccn2)cc1,-8,-22,10,49*,-17,.
O=C(Cc1ccccc1)NCc1cccnc1,-6,2,10,-8,5,-7
c1ccc(N2CCN(c3nc4cc5c(cc4s3)OCCO5)CC2)cc1,8,2,-220,-2,-188,-45
